Results: PubChem BioAssay AID1345083 (National Center for Advancing Translational Sciences (NCATS), 2018)
Among all 94,000 compounds or so, about 6,200 (6.6%) were called active. About 31% were inconclusive and are not listed. This excerpt belongs to a sample that is enriched for actives. Unmarked numbers belong to inactive results. Calls follow the shape of the dose curve; as a rule, active = well fitted inhibition curve with a large enough effect; inconclusive = small, poorly fitted or top-dose-only effect; inactive = flat fitted curve, though single readings scatter.

Assay: Cytotoxic Profiling in HEK 293 Cell Line of Diverse Libraries Using Quantitative High-Throughput Screening; also: nearly all actives have a fitted effect of over 60% in size
Settings: HEK 293 viability, ATP luminescence (CellTiter-Glo), 48-72 h; series mostly up to 115 µM; activity change, negative = cytotoxicity: at the top concentration
Outline: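 HEK 293 seeded at 250 cells/well receive compound via pintool. After 48 or 72 hr at 37 degree Celsius, 5% CO2 and 95% humidity, CellTiter-Glo is dispensed and luminescence read following 10 min at room temperature.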
% is scaled to controls: 0 for no effect and ±100 for the full control effect; potency is read from the fitted curve at half-maximal effect.

Row | SMILES | activity change, negative = cytotoxicity | outcome | Potency
1 | CCOc1nccnc1NC1CCN(C(=O)c2cccnc2)CC1 | 6.7% | – | –
2 | O=C(NC1CCN(c2cc(C(F)(F)F)ncn2)CC1)c1ccc(F)cc1 | 3.44% | – | –
3 | COC(=O)N1CCN2C[C@@H](C(N)=O)[C@H](c3ccccc3)[C@H]2C1 | -27.2% | – | –
4 | COc1ccc(CN2CCC3(CC2)Cc2ccccc2CNC3=O)cn1 | -2.09% | – | –
5 | Cn1ncc2c(C(=O)NCc3ccc(F)cc3F)cc(-c3ccccc3C(F)(F)F)nc21 | – | – | 31.6 µM (active)
6 | COc1ccc(C(=O)N2CCC(n3cc(-c4nc(C(C)C)no4)nn3)CC2)cc1F | -20.9% | – | –
7 | O=C1Nc2ccc(-c3ccccc3)cc2C(=O)N2C[C@H](O)C[C@@H]12 | -41.1% [at 172 µM] | – | –
8 | COC(=O)C1=C(C)N=C2SC=C(CC(=O)NCc3ccco3)N2C1c1cccc(F)c1 (stereo not given) | -28.9% | – | –
9 | O=C(NCC1CCOCC1)c1ccc2[nH]ccc2c1 | -0.244% | – | –
10 | CCn1c(C2CCCNC2)nn(Cc2ccc(C(=O)NC)o2)c1=O (stereo not given) | 0.0264% | – | –
11 | CC1=C[C@@H](CN(CC2CC2)CC2CC2)[C@H](C(C)C)C[C@H]1Cc1nc2c(C)cccc2[nH]1 | – | – | 89.1 µM (active)
12 | O=C1N[C@H](CC(=O)N2CCN(Cc3ccccc3)CC2)C(=O)Nc2ccccc21 | 7.44% | – | –
13 | O=C(O)CN1CCNc2nc(CNc3ccc(F)cc3)n(Cc3ccccc3)c2C1=O | – | inactive [at 172 µM] | –
14 | Cc1cn2nc(C(=O)NCc3cccs3)cc2c(N2CCCC2)n1 | 4.06% | – | –
15 | Cc1nc(CC(=O)N[C@@H]2COCC[C@H]2Oc2ccc(C#N)cc2)c(C)s1 | -10.6% | – | –
16 | CC(=O)N1CC(CO)C2(CCN(C(=O)c3ccccc3Cl)CC2)C1 (stereo not given) | – | inactive | –
17 | COc1ccc(-c2cc(C[C@H]3CNCC[C@H]3CC(=O)NCCN(C)C)no2)cc1 | 0.101% [at 172 µM] | – | –
18 | Cc1nn(-c2ccccc2)c(C)c1CN1CCCC12Cc1ccccc1CNC2=O (stereo not given) | -26.1% | – | –
19 | COc1ccc(CC(=O)N2CCC(Cc3nc(-c4cnccn4)no3)CC2)cc1Cl | -8.58% | – | –
20 | COC(=O)c1n[nH]c2c1CN(C(=O)[C@H]1CCC[C@@H](O)C1)CC2 | – | inactive | –
21 | O=C(NCc1ccccc1F)C1(c2ccc(Cl)cc2)CCOCC1 | – | inactive | –
22 | Cc1ccc(C(=O)N2CCC(c3nn(-c4ccccc4)c(=O)[nH]3)CC2)cc1 | -28.8% | – | –
23 | Brc1cccc(-c2noc(-c3nc(-c4ccncc4)no3)n2)c1 | 4.91% | – | –
24 | CN(C)S(=O)(=O)N1C[C@@H]2CC[C@H](C1)N(Cc1ccccc1C#N)C2 | -13.7% | – | –

Row | SMILES | activity change, negative = cytotoxicity | outcome | Potency
25 | O=C(CCCc1ccccc1)Nc1ccc(-c2nnc3n2CCCC3)cc1 | -2.04% | – | –
26 | O=C1[C@@H]2C[C@@H](CN2Cc2ccc3ccccc3n2)Oc2ccccc2N1Cc1ccccc1 | – | – | 44.7 µM (active)
27 | Cn1nc(C2CCCN2C(=O)NC2CCCCC2)n(Cc2ccccc2)c1=O (stereo not given) | – | inactive | –
28 | CC1=C[C@@H](CN2CCOCC2)[C@H](C(C)C)C[C@H]1Cc1nnc(-c2ccc([N+](=O)[O-])cc2)o1 | – | – | 39.8 µM (active)
29 | CCCCc1cc(C[C@H]2CNCC[C@H]2CC(=O)N(CC)CC)no1 | -22.1% [at 172 µM] | – | –
30 | CN(C)c1ccc(CNCC2(COc3ccc(S(C)(=O)=O)cc3)C[C@@H](O)[C@@H](O)C2)cc1 (stereo not given in full) | -21% | – | –
31 | COCCN1CCOC[C@H]2CCN(C(=O)c3sc(C)nc3C)C[C@H]21 | 8.08% | – | –
32 | CN1C[C@H](NS(C)(=O)=O)CCC[C@@H](C(=O)N(C)Cc2cccnc2)CC1=O | 1.06% [at 172 µM] | – | –
33 | COc1cccc(N2C(=O)NC(=NC3CCCC3)C23CCN(C(=O)c2ccc(C)cc2)C3)c1 (stereo not given) | -2.27% | – | –
34 | COc1cncc(-c2cccc(COc3ccc4c(cnn4CC[S+](C)(=O)[O-])c3)c2)c1 | – | – | 56.2 µM (active)
35 | Cc1ccc(CS(=O)(=O)N2CCC(C3CCNC3)CC2)cc1C (stereo not given) | – | – | 89.1 µM (active)
36 | CC(=O)N1CCC(C(=O)NCC2CCN(c3cc(-c4ccc(C)cc4)[nH]n3)CC2)CC1 | – | inactive | –
37 | Cc1cc(C(=O)N2CCCCC2c2noc(COc3ccc(F)cc3)n2)nn1C (stereo not given) | -29.3% | – | –
38 | COc1ccc(C(=O)N2CCC(n3cc(-c4nc(C)no4)nn3)CC2)c(OC)c1 | -3.26% | – | –
39 | Cn1nccc1CN1CCc2nc(C3CC3)nc(-c3ccc(O)cc3)c2C1 | -11.9% | – | –
40 | O=C(NCCOc1ccccc1)c1nc2c(o1)CCN(CC1CCCCC1)CC2 | – | – | 100 µM (active)
41 | CN(C)CCNC(=O)C(C)(C)Oc1nn(Cc2cccc(Cl)c2)c2ccccc12 | – | – | 31.6 µM (active)
42 | CC(C)C(=O)N1CCC(OC2CCN(Cc3ccccc3)CC2)CC1 | -18.1% | – | –
43 | CN1CCCCCC1C(=O)NCc1cccnc1Oc1ccccc1F (stereo not given) | -23.7% | – | –
44 | F[C@@H]1CN(C2CCC2)C[C@@H]1OCc1nc2ncccc2[nH]1 | -5.83% [at 230 µM] | – | –
45 | O=C1N2CCCC2CN1C1CCN(Cc2ccsc2)CC1 (stereo not given) | -3.09% [at 172 µM] | – | –
46 | COCCNC(=O)[C@H]1C[C@H](Oc2cccnc2)CN1C(=O)NC1CCCCC1 | -13.6% | – | –
47 | CN1[C@@H](CCC(=O)NCc2ccccc2)CNC(=O)[C@@H]2[C@H]1CCN2Cc1csnn1 | 0.839% [at 172 µM] | – | –
48 | CC1(C)[C@H](Cc2cc(CCO)on2)C[C@@H]1NCC1CC1 | -3.06% [at 230 µM] | – | –

Row | SMILES | activity change, negative = cytotoxicity | outcome | Potency
49 | O=C(c1ccccc1Cl)N1CCCN(c2cc(-c3ccc(F)cc3)[nH]n2)CC1 | – | – | 44.7 µM (active)
50 | COc1ccccc1CN1CCc2nc(C(C)C)nc(-c3ccc(O)cc3)c2C1 | -27.8% | – | –
51 | CC(=O)NCc1nnc2n1C(C(=O)N1CCN(C)CC1)CC2 (stereo not given) | -19% [at 172 µM] | – | –
52 | NCc1ccc(-c2cncnc2)cc1 | – | inactive | –
53 | Cc1ccc(-c2nc(C3CC(=O)N(c4ccc(Cl)cc4)C3)no2)cc1C (stereo not given) | – | inactive | –
54 | CN1CCCN(c2ccc(C(=O)N3CCC(N4CCOCC4)CC3)cn2)CC1 | -2.17% | – | –
55 | CC(C)(C)c1csc(NC(=O)c2ccc3c(c2)OCCN(C2CCC2)C3)n1 | – | – | 50.1 µM (active)
56 | O=C(CN1CCCC1=O)NC1CCCc2nc(-c3ccccc3)ncc21 (stereo not given) | 7.55% | – | –
57 | O=C(NCCc1ccccc1)N1CCCCCC1CN1CCOCC1 (stereo not given) | 1.18% | – | –
58 | O=C(NCc1cccnc1)c1cn2cc(-c3cccc(C(F)(F)F)c3)sc2n1 | – | – | 28.2 µM (active)
59 | N#Cc1ccc(CN2CCCC3(COc4ccccc4[S+](=O)([O-])N3)C2)cc1 (stereo not given) | -25.4% | – | –
60 | O=C(N[C@H]1CCN2C(=O)c3ccccc3NC(=O)[C@H]12)c1cccs1 | 4.83% [at 172 µM] | – | –
61 | O=C(C1CCCN(c2ccnc3ccnn23)C1)N1CCCCC1 (stereo not given) | -26.9% [at 172 µM] | – | –
62 | Cc1cccc(NC(=O)N2CC(Oc3ccc(-c4nc(C)no4)cc3)C2)c1 | -12.5% | – | –
63 | O=C(NC[C@H]1O[C@@H](CO)[C@@H](O)[C@H]1N1CCOCC1)Nc1ccc(OC(F)(F)F)cc1 | 4.47% | – | –
64 | CCc1ccc(CNC(=O)C2c3ccccc3CC(=O)N2C(C)C)cc1 (stereo not given) | -27.9% | – | –
65 | Cc1ccc(C2Cn3cnc(C(=O)N4CCC(C(=O)NCCC(C)C)CC4)c3CO2)cc1 (stereo not given) | 10.4% | – | –
66 | COc1ccc(NC(=O)Cn2c(C)ccc(NS(=O)(=O)c3ccccc3)c2=O)cc1 | -11.2% | – | –
67 | CNc1ncc(C(=O)N[C@@H]2COCC[C@@H]2OCc2c(C)noc2C)cn1 | -16.4% | – | –
68 | CCOC(=O)c1ccc(NC(=O)CCn2ccn3nc4c(c3c2=O)CCCC4)cc1 | -21.7% | – | –
69 | COCCNC(=O)C1CCCN(Cc2cccc(-c3cccs3)c2)C1 (stereo not given) | -13.6% | – | –
70 | COc1ccc(S(=O)(=O)N2CCc3c(C(=O)NCc4ccncc4)cccc32)cc1 | – | – | 35.5 µM (active)
71 | N#Cc1cccc(-c2c(C(=O)NCc3ccc(F)cc3)nc3sccn23)c1 | -4.66% [at 172 µM] | – | –
72 | COc1ccc(-c2nnc3n2CCN(C(=O)c2cccc(OC)c2)C3)cc1 | -1.3% | – | –

Row | SMILES | activity change, negative = cytotoxicity | outcome | Potency
73 | O=C(NC1CCCN(c2cc(-c3ccc(F)cc3)[nH]n2)C1)c1ccc(Br)cc1 (stereo not given) | – | – | 39.8 µM (active)
74 | CN1CCCCCCN(S(=O)(=O)N(C)C)CCC1=O | – | inactive | –
75 | CN1C(=O)CC[C@]2(C(=O)NCc3ccc4c(c3)OCO4)CCCC[C@@H]12 | 4.76% | – | –
76 | O=C(Nc1ccc(F)cc1)c1cn2cc(-c3ccc(C(F)(F)F)cc3)sc2n1 | -0.955% | – | –
77 | COc1cccc(CN2Cc3nc(-c4cc(F)cc(F)c4)ccc3OCC2=O)c1 | – | – | 63.1 µM (active)
78 | COC(=O)N1CCCC(C(=O)N2CCC3(CC2)CC(=O)Nc2ccccc2O3)C1 (stereo not given) | -25.2% | – | –
79 | Cc1nnc([C@H]2CCN(Cc3ccc(F)cc3)C2)o1 | 2.67% [at 230 µM] | – | –
80 | CC(C)CN1CC2(CCN(C(=O)c3conc3-c3ccccc3)CC2)CC1=O | 3.69% | – | –
81 | COC[C@@H]1CN(C(=O)c2ccc3ncccc3c2)C[C@H]1c1nc(C)no1 | – | inactive | –
82 | CCC1CN(C(=O)c2ccc(C#CC(C)(C)O)o2)CCN1C(C)C (stereo not given) | -18.1% | – | –
83 | COc1ccc(F)cc1-c1ncc2c(n1)OCCN(CC1CC1)C2=O | -11.4% [at 172 µM] | – | –
84 | COc1ccc(-c2noc(-c3nnn4c3COC(c3ccc(OC)cc3)C4)n2)cc1 (stereo not given) | 17.9% | – | –
85 | CNC(=O)c1cc(C)nc2onc(C3CCCN(C(=O)c4ccccn4)C3)c12 (stereo not given) | -3.14% | – | –
86 | Cc1ccc(N2Cc3c(NC4CCCCC4)ncnc3N(C)CC2=O)cc1 | -23.9% | – | –
87 | CN1CCN([C@@H]2[C@H](O)[C@H](CO)O[C@@H]2CNS(=O)(=O)c2ccccc2)CC1 | -0.985% | – | –
88 | CNC(=O)[C@@H]1CN(C(=O)c2cnc(C)cn2)C[C@H]1COC | -3.77% | – | –
89 | Cc1ccc(C(=O)N2CCC(c3n[nH]c(=O)n3-c3ccccc3)CC2)cc1F | 2.52% | – | –
90 | COc1ccc(C(=O)N2CCCC(n3cc(-c4nc(C5CC5)no4)nn3)C2)cc1 (stereo not given) | -16.6% | – | –
91 | O=C(c1ccc2c(c1)[nH]c(=O)n2C1CCC(O)CC1)N1CCc2ccccc2C1 (stereo not given) | -26% | – | –
92 | CC(=O)Nc1ccc2c(c1)nc1n2[C@@H](CNCc2ccncc2F)COC1 | 4.05% [at 172 µM] | – | –
93 | Cc1cccc(-c2cnc3n[nH]c(-c4ccc5c(c4)OCO5)c3n2)c1 | – | – | 70.8 µM (active)
94 | O=C(NCc1ccncc1)C1CCN(C(=O)N2CC3CC(C2)[C@H]2CCCC(=O)N2C3)CC1 (stereo not given in full) | 6.44% | – | –
95 | O=C(NCc1cccs1)c1nc(-c2cc(Cl)cc(Cl)c2)c2ccccn12 | – | inactive | –
